Results reported in the supplement of paper PMC4723716.

System: Plasmodium falciparum NF54 gametocytes
Assay: viability index relative to DMSO control (fraction); higher = less gametocyte killing
Settings: 12.5 µM, incubation time: 72 h
Method in brief: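 The viability index was calculated as the gametocyte particle count over the plate mean of solvent-only wells. For this, P. falciparum NF54 gametocytes of every stage (I–V) were held with compound at 12.5 µM for 72 hr at 37°C under low oxygen in 384-well plates. MitoTracker Red CMXRos staining for 20 min was followed by transfer of 5 µl into 40 µl of 500 nM dye in serum-free medium, with three fields imaged after 30 min.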

[1] = gametocyte stage: Stage I viability index
[2] = gametocyte stage: Stage II viability index
[3] = gametocyte stage: Stage III viability index
[4] = gametocyte stage: Stage IV viability index
[5] = gametocyte stage: Stage V viability index

SMILES | viability index [1] | viability index [2] | viability index [3] | viability index [4] | viability index [5]
COc1cccc(Nc2nc(N)c3ccccc3n2)c1 | 0.131 | 0.524 | 0.786 | 0.797 | 0.649
CC1CN(C(=O)c2sc3ccccc3c2Cl)CC(C)O1 (stereo not given) | 0.768 | 0.756 | 0.97 | 0.912 | 0.989
COc1ccc(Br)cc1C1Nc2ccc3ccccc3c2C2=C1C(=O)CC(c1ccccc1)C2 (stereo not given) | 0.44 | 0.729 | 0.873 | 0.939 | 1.05
Cc1cccc(Nc2nc(N)c3ccccc3n2)c1 | 0.0785 | 0.635 | 0.948 | 0.854 | 0.692
Cc1ccc(-c2cc3c(SCC(=O)Nc4cc(C(F)(F)F)ccc4Cl)nccn3n2)cc1 | 1.03 | 0.896 | 1.11 | 0.921 | 0.791
COc1ccc(C2c3ccc4ccccc4c3Oc3ncn(CCCN(C)C)c(=N)c32)cc1 (stereo not given) | 0.0367 | 0.0483 | 0.0339 | 0.0316 | 0
CCOc1ccc(Nc2c3ccccc3nc3ccccc23)cc1 | 0.0245 | 0.165 | 0.444 | 0.351 | 0.584
Cc1ccc(Nc2nc(NCCO)c3ccccc3n2)cc1C | 0.0641 | 0.32 | 0.584 | 0.796 | 0.659
Cc1cc(C)c2nc(N3CCC(C(=O)NCCCN4CCC(N5CCCCC5)CC4)CC3)sc2c1 | 0.0166 | 0.204 | 0.455 | 0.477 | 0.352
Cc1ccc(-c2cc3nc4c(c(O)n3n2)CCCC4)cc1 | 0.537 | 0.804 | 0.894 | 0.766 | 0.857
CCOC(=O)C1(Cc2ccccc2)CCN(Cc2cccc(OC)c2O)CC1 | 0.0586 | 0.0716 | 0.404 | 0.522 | 0.649
COc1ccc(-c2nc3cc(Cc4ccc5[nH]c(-c6ccc(OC)cc6)nc5c4)ccc3[nH]2)cc1 | 0.0276 | 0.441 | 0.864 | 0.809 | 0.538
CC(=O)c1ccc(NC(=O)CSc2nc(-c3ccccc3Cl)ns2)cc1 | 0.102 | 0.308 | 0.308 | 0.62 | 0.584
COc1cccc(-c2nn(C)c3sc(C(=O)NCCN4CCN(c5ccccc5F)CC4)cc23)c1 | 0.0431 | 0.436 | 0.777 | 0.836 | 0.835
Oc1ccc(-c2nc(-c3ccc4oc5ccc(-c6[nH]c(-c7ccc(O)cc7)nc6-c6ccccc6)cc5c4c3)c(-c3ccccc3)[nH]2)cc1 | 0.000874 | 0 | 0 | 0 | 0.013
CCN1CCN(Cc2ccc(NC(=O)c3cc4ccc5cccnc5c4[nH]3)cc2)CC1 | 0.834 | 0.845 | 1.09 | 0.997 | 1.02
CNCCCNc1ccnc2cc(Cl)ccc12 | 0.0398 | 0.291 | 0.704 | 0.875 | 0.747
O=C(NC1CCN(Cc2ccccc2)CC1)c1cc(C(=O)NC2CCN(Cc3ccccc3)CC2)cc(C(=O)NC2CCN(Cc3ccccc3)CC2)c1 | 0.0629 | 0.0649 | 0.0393 | 0.0475 | 0.013
O=C(Nc1ccccc1O)c1ccc(-c2ccc(Cl)cc2Cl)o1 | 0.0166 | 0.0976 | 0.6 | 0.653 | 0.736
CCOC(=O)c1cnc2ccc(OC)cc2c1Nc1ccc(N2CCN(C)CC2)cc1 | 0.0953 | 0.479 | 0.931 | 0.842 | 0.779
CN1CCN(c2c3c(c(C#N)c4nc5ccccc5n24)CCC3)CC1 | 1.02 | 0.865 | 1.03 | 1.05 | 0.846
CC1=C(CC(=O)c2cccc([N+](=O)[O-])c2)C(=O)c2ccccc2C1=O | 0.00612 | 0.00167 | 0.0706 | 0.196 | 0.234
Cc1cc(NCCN2CCCCC2)c2ccc3ccccc3c2n1 | 0.0508 | 0.404 | 0.536 | 0.495 | 0.132
O=C(CCl)NCCOc1ccc(Cl)cc1Cl | 0.732 | 0.629 | 0.813 | 0.769 | 0.675
Cc1cc(Nc2ccc(C)c(Cl)c2)n2nc(C(F)(F)F)nc2n1 | 0.881 | 1.23 | 0.983 | 1.08 | 0.945
COc1ccc(CCNC(=O)c2cc(S(=O)(=O)N3CC(C)CC(C)C3)ccc2Sc2ccc(F)cc2)cc1OC (stereo not given) | 0.104 | 0.445 | 0.844 | 0.769 | 0.987
Cc1ccc(F)cc1NC(=O)c1cc(Cl)ccc1Nc1ccccc1 | 0.441 | 0.395 | 0.332 | 0.522 | 0.753
COc1ccccc1CNC(=O)C1c2ccccc2C(=O)N(CC(C)C)C1c1cccs1 (stereo not given) | 0.951 | 0.807 | 1.01 | 0.976 | 1
COc1ccc(C(=O)NC(c2ccccc2Cl)c2cc(Cl)c3cccnc3c2O)cc1 (stereo not given) | 0.11 | 0.0824 | 0.167 | 0.241 | 0.221
